Screen size: about 38,000 compounds; about 1,200 (3.2%) showed an effect of 50% or more. The median lay at about -58%. What follows is part of a selection rich in strong results, with near analogues and random picks from the rest.
system: Plasmodium falciparum; test: Calibr Malaria Delayed Death Assay SOP; format: functional, organism-based; parameters: scale not given: in the data most compounds retested in dose-response had high values; conditions: concentration 4.99e-06 (unit not given; other assays of the set use mol/L)

Row | SMILES | Percent Effect [%]
1 | Cc1ccc(CN2CCc3ncnc(OC(C)C)c3CC2)s1.O=C(O)C(F)(F)F | -2.65
2 | CN(C)CC1(O)CCN(C(=O)c2cnc(-c3ccccn3)nc2)C1 (stereo not drawn) | -83.84
3 | Cc1c(COC(C)C)cccc1NC(=O)N1CC[C@H](O)C1 | -81.26
4 | Cc1cc(CN2CCC(CNS(=O)(=O)c3ccc(C)s3)CC2)c(C)o1 | 87.35
5 | COc1ccncc1NCc1ccsc1 | -36.48
6 | COc1cc(F)ccc1N1CCN(Cc2nnc(C3CC3)o2)CC1 | -5.241
7 | CC(C)=CCN1CCN(Cc2cccc(C)n2)CC1CCO (stereo not drawn) | -53.69
8 | Cn1ncc2c1CCCC2NCc1ccc(OCc2cccnc2)cc1 (stereo not drawn) | 4.43
9 | O=C(C[C@@H]1COC[C@H]2CN(Cc3cccnc3)C[C@@H]12)NCC1CC1.O=C(O)C(F)(F)F.O=C(O)C(F)(F)F | -77.98
10 | COc1cc(CNC(C)Cn2cccn2)cc(OC)c1OC.Cl (stereo not drawn) | -15.53
11 | Cc1nn(CC(=O)N2CCN(Cc3cnn(C)c3C)CC2)cc1Cl | -81.13
12 | COCC[C@]1(O)CCN(c2ncc(Cl)cc2F)C[C@H]1C | -23.85
13 | O=C(NCCN1CCCCC1)C(c1ccccc1)N1CCCC1 (stereo not drawn) | 79.97
14 | CCC(C)[C@H](N)c1nnc(SCC(=O)Nc2ccc(C)cc2C)o1.Cl (stereo partly drawn) | -23.34
15 | CCC(CNC(=O)c1cc(OC)ccc1Br)N1CCc2ccccc2C1 (stereo not drawn) | 0.2059
16 | CC(C)N1CCCCC1CCn1cnc2cc(C(F)(F)F)ccc2c1=O (stereo not drawn) | -97.47
17 | Cc1nc(-n2cnnc2)ccc1-c1cccc2c1CCNC2 | 68.26
18 | Cc1ccc(C(CCNCCCN(C)C)C2CCOC(C)(C)C2)cc1.O=C(O)C(=O)O (stereo not drawn) | 83.16
19 | CCOC(=O)NC1CCCN(Cc2ccc(-n3cncn3)c(C)c2)C1 (stereo not drawn) | -7.286
20 | Cl.Clc1cccnc1OC1CCNCC1 | 7.245
21 | COc1ccc(CNCC2CN(C3CC3)CCO2)cc1F (stereo not drawn) | -41.72

Row | SMILES | Percent Effect [%]
22 | CCCNCc1ncc(C)c(OC)c1C | -91.87
23 | CCCc1cncnc1N1CCC(NCc2ccc(O)cc2)CC1 | 48.9
24 | COc1ccc(CN2C[C@H]3CCC[C@@H](CN(C)C)[C@H]3C2)cn1.O=C(O)C(F)(F)F.O=C(O)C(F)(F)F | 48.48
25 | COC(=O)N1CCCN(Cn2nc(C)c(Br)c2C)CC1 | -78.94
26 | COCCC(=O)N1CC2(CCN(Cc3ccncc3)CC2)C1 | -37.67
27 | Cc1[nH]c(=O)[nH]c(=O)c1CN1CCCC(CCc2c(F)cccc2F)C1 (stereo not drawn) | -50.25
28 | COc1cccc(OCC(=O)N(C)c2cccnc2)c1 | -135.2
29 | COC(=O)CN1CCN(c2nc3c(s2)c(C)nn3C)C(C)C1=O (stereo not drawn) | -95.69
30 | CCC(=O)N1CCC[C@]2(C(=O)N(C)C)CN(c3ccccn3)C[C@@H]2C1.O=C(O)C(F)(F)F | -7.405
31 | COCCN1C[C@H]2CCC[C@@H](CNc3ncccn3)[C@H]2C1.O=C(O)C(F)(F)F.O=C(O)C(F)(F)F | 19.85
32 | CNC(=O)C1(CCCc2ccncc2)CCN1.O=C(O)C(F)(F)F (stereo not drawn) | -123.5
33 | Cc1ccnc(NC(=O)c2ccc(Br)o2)c1 | -122.7
34 | Cc1cccc2c(CCNC(=O)[C@H](N)c3ccccc3)c[nH]c12 | 61.63
35 | Cc1ccc(Cn2c(=O)[nH]c3csnc3c2=O)cc1 | -6.005
36 | O=C(c1ccc2c(c1)COC2)N1CCCN(Cc2cscn2)CC1 | -90.53
37 | O=C(NCCc1ccncc1)c1cccnc1OCC(F)(F)F | -160.3
38 | CN(C)[C@H]1CCCCN(Cc2ccccc2Cn2cccn2)C1 | 49.71
39 | COCCN1CCC2(CC1)COc1ccccc1S(=O)(=O)N(C)C2 | -7.731
40 | CCCC(=O)N1CCC(N2CC[C@@](O)(CCOC)[C@H](C)C2)CC1 | -32.76
41 | O=C(NCCc1cccc(Cl)c1)C1CCOCC1 | -133.6
42 | CCc1nc(CNc2ccc(F)c(F)c2)no1 | -20.9

Row | SMILES | Percent Effect [%]
43 | CSCc1cc(F)ccc1CNCc1cccc(O)c1 | 72.86
44 | O=C(Cc1csc(-c2ccco2)n1)N1CCCC1Cn1cccn1 (stereo not drawn) | -188.1
45 | COc1cc(C)ccc1OCCN1CC[C@@]2(O)CCNC[C@H]2C1 | -90.26
46 | CN1CCCCCC1C(=O)N1CCCN(c2ccccc2)CC1 (stereo not drawn) | 60.61
47 | COc1ccc(CN2CC(=O)N(c3ccc(C)cc3)CC2C)cc1O (stereo not drawn) | -98.66
48 | O=C(COCCOc1ccccc1)NC1CCN(c2ccccn2)CC1 | -45.63
49 | Cc1cccc(C2(NC(=O)CCN3C(=O)CCC3=O)CCCC2)c1 | -32.71
50 | COC(=O)c1cc(OCC2CCC2)cc(C(=O)N[C@H](C)C(N)=O)c1 | -189.7
51 | CC(C)CC(C)NCc1cccnc1N1CCN(c2ccccn2)CC1 (stereo not drawn) | 55.01
52 | FC1(F)CCNCC12CCN(c1ccccn1)C2 (stereo not drawn) | 56.42
53 | CC(C)NC(=O)CSc1nc2c(cnn2CCO)c(=O)[nH]1 | -19.17
54 | O=C(c1cnccn1)N1CCC2(CCCN(Cc3ccoc3)C2)C1 (stereo not drawn) | -97.37
55 | Clc1snnc1CN(Cc1cccs1)C1CC1 | -103.1
56 | CCOc1ccc2nc(CN3CCC(CN)C3)ccc2c1 (stereo not drawn) | 85.08
57 | N#Cc1ccc(F)c(CNc2ccc(F)cc2OCCO)c1 | -1.485
58 | CCCN(CCC)c1nc(N)nc(-c2cc(Cl)ccc2OC)n1 | -49.81
59 | c1ccc2c(c1)CCN(c1nc(-c3ccncc3)nc3c1CCNC3)C2 | 59.82
60 | CCc1ccsc1C(=O)N1CCN(C(=O)CC(F)(F)F)CC1 | -98.82
61 | Cc1cnc(C)c(N2CCCC(CO)(Cc3cccc(Cl)c3)C2)n1 (stereo not drawn) | -85.57
62 | CCc1nc(C(=O)N2CCN(C)c3ccccc32)c[nH]1 | -108.8
63 | CCCc1nc2c(c(C)c(C)n2Cc2ccncc2)c(N)c1CC | 59.32

Reference: ChEMBL document CHEMBL3988442, “University of Dundee, Small-Polar-MMV Screening Library” (2021)
